Laboratory results published in the supplement of paper PMC10849652.
About 7,900 targets were measured; listed, in parts, are those with a hit and a random draw of the rest. About 0.6% of all pairs of compound and target were hits.

Each target was assayed with NC(=O)Nc1cc(-c2cccc(F)c2)sc1C(=O)N[C@H]1CCCNC1 (assay: log2 fold change, soluble protein after heating vs DMSO (PISA); higher = thermal stabilisation; K562 cells, 10 uM, 30 min; active = over 0.2 and 3.5 SD of the protein, either way, in both replicates (recomputed)).
Outline: (§1)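 Soluble protein was quantified by TMTpro 16plex LC-MS/MS after channel sums were equalised. It was obtained as the supernatant after 21,000xg for 90 min from pooled aliquots of K562 cells (2×10^6 cells/mL, 10 μM compound, 30 min) heated for 3 min across 48°C-58°C and extracted in PBS with 0.5% NP-40 at 4°C. Thermal stability values are relative to control samples and come from duplicates. They are given as log2 fold changes.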

Chain of UniProt P21695 (P21695 whole entry, looked up): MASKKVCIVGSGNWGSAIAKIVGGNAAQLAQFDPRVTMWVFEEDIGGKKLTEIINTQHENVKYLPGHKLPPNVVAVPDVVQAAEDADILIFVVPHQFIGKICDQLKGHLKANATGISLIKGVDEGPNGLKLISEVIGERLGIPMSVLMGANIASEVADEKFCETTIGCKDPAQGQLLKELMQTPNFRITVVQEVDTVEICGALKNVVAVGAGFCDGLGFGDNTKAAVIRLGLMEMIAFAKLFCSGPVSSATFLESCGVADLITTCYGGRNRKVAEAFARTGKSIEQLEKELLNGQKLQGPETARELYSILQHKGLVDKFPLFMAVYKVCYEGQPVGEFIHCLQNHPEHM
Chain of UniProt O43524 (O43524 whole entry, looked up): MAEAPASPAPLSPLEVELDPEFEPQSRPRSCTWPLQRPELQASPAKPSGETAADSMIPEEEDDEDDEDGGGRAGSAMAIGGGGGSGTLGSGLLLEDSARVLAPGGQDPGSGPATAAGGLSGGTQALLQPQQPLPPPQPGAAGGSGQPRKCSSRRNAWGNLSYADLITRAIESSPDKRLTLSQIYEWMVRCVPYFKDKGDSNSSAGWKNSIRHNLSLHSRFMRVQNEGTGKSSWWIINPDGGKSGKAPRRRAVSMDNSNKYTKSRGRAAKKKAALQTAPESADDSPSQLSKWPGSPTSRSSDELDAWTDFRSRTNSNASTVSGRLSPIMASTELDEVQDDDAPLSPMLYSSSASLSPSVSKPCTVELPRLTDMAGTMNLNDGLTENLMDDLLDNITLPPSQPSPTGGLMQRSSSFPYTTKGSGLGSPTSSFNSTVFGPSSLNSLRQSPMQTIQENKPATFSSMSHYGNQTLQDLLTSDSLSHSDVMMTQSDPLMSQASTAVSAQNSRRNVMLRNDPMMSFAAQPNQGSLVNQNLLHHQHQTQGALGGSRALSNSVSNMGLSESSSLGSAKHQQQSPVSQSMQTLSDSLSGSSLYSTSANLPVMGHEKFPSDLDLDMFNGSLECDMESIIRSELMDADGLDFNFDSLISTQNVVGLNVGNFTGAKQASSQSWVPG
Chain of UniProt P0C0S5 (P0C0S5 whole entry, looked up): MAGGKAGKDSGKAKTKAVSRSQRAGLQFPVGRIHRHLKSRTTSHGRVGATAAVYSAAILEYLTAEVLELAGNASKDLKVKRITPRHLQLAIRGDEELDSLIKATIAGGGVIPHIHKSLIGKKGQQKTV
Chain of UniProt P60520 (P60520 whole entry, looked up): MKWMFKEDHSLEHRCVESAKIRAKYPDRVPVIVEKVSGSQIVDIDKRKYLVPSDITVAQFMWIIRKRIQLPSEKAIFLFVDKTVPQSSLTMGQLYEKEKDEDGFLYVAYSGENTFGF
Chain of UniProt Q8N2G8 (Q8N2G8 whole entry, looked up): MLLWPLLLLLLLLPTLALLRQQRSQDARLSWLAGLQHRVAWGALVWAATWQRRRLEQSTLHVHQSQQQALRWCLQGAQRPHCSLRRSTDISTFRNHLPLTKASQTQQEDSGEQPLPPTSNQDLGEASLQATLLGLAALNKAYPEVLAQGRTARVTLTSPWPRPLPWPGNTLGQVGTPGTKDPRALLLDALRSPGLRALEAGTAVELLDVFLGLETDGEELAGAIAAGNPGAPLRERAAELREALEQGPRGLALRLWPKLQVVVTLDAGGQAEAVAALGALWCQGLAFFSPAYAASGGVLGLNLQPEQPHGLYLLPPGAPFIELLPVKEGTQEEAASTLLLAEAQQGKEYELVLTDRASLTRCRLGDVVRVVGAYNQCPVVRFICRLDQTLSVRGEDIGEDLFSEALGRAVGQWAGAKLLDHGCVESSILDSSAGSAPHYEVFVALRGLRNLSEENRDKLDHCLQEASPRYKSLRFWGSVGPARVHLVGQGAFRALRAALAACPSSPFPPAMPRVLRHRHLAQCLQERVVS
Chain of UniProt P36969 (P36969 whole entry, looked up): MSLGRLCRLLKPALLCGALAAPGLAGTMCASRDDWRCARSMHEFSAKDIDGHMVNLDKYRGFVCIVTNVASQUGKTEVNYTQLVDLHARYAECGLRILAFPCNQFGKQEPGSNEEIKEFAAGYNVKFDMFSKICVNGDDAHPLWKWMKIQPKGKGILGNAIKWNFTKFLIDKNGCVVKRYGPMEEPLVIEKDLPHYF
Chain of UniProt Q86VS8 (Q86VS8 whole entry, looked up): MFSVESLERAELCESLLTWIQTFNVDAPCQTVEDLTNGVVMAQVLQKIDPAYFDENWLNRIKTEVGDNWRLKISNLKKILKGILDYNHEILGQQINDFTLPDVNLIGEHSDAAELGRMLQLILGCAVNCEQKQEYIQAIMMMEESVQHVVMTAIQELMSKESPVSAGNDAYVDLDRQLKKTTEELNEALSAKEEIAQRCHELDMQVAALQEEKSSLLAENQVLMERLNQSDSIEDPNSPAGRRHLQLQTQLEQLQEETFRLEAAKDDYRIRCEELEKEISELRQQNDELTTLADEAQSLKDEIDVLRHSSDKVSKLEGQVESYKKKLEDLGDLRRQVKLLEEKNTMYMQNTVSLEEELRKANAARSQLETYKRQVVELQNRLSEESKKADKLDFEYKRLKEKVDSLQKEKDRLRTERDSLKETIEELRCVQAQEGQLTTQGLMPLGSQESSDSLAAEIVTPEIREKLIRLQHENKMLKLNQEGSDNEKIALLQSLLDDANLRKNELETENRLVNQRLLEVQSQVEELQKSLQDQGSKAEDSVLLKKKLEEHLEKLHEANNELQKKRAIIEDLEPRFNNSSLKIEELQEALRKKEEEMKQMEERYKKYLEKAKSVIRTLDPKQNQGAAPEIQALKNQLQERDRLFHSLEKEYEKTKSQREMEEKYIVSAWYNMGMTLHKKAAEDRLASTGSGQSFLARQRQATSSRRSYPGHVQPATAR
Chain of UniProt P50213 (P50213 whole entry, looked up): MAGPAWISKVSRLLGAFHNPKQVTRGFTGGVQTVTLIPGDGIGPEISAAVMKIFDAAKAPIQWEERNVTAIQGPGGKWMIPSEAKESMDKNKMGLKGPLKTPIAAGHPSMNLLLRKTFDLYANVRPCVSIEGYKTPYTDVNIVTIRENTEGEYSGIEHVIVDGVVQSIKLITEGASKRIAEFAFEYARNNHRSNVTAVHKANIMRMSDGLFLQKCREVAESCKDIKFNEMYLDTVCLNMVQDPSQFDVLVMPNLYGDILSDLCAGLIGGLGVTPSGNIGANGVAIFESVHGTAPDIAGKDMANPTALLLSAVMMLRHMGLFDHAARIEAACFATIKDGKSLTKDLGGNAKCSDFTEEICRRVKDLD
Chain of UniProt O76003 (O76003 whole entry, looked up): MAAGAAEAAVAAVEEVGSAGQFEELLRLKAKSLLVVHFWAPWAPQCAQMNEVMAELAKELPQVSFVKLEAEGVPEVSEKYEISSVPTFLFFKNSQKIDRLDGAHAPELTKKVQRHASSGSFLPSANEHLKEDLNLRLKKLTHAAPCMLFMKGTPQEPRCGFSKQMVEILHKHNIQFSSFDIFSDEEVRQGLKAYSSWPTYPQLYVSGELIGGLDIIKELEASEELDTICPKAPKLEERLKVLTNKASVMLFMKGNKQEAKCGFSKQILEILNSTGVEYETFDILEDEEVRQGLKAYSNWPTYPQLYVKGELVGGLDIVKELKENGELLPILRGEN
Chain of UniProt P0CL80 (P0CL80 whole entry, looked up): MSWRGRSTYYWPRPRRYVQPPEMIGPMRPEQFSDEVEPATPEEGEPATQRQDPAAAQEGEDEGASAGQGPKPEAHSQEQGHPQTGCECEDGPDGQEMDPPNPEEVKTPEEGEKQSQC
Chain of UniProt O94925 (O94925 whole entry, looked up): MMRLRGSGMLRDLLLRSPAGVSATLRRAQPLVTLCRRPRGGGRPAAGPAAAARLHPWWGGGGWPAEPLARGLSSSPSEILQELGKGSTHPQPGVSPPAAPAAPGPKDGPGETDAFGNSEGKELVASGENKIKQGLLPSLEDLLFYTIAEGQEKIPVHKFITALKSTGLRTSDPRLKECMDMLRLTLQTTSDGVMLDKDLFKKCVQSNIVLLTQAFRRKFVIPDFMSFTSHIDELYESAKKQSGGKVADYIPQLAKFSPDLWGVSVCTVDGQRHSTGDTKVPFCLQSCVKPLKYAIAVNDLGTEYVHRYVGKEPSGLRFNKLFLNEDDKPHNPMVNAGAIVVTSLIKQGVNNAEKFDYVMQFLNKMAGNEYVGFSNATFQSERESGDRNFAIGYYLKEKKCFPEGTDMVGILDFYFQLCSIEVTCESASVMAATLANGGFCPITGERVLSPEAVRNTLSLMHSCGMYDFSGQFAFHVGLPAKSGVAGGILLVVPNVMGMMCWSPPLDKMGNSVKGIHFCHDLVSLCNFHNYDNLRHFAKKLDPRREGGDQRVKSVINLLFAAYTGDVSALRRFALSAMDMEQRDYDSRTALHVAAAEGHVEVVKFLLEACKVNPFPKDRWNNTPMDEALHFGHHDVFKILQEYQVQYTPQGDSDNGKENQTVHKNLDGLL
Chain of UniProt Q16774 (Q16774 whole entry, looked up): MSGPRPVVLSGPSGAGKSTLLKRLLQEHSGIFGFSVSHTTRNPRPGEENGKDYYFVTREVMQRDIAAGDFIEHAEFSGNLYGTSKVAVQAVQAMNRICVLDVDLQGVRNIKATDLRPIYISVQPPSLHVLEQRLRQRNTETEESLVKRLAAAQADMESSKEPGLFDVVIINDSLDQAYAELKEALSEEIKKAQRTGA
Chain of UniProt Q92947 (Q92947 whole entry, looked up): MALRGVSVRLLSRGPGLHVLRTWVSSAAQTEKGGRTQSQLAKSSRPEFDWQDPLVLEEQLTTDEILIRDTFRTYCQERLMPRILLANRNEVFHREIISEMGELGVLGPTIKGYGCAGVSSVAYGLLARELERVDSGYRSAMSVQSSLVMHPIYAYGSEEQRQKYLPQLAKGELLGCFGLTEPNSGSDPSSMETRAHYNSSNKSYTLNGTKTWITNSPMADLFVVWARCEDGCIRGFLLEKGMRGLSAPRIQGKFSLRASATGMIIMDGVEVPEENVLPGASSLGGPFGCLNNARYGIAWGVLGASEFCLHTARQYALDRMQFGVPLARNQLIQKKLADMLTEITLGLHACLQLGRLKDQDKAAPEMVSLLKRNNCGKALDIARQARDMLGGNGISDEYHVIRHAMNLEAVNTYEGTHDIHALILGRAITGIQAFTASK

log2 fold change, inactive:
FHOD1 (UniProt Q9Y613) -0.075
GPD1 (UniProt P21695) 0.067
GUK1 isoform 2 (UniProt Q16774) -0.126
H2AZ1 (UniProt P0C0S5) 0.067
GABARAPL2 (UniProt P60520) -0.036
HLTF (UniProt Q14527) -0.025
FMC1 (UniProt Q96HJ9) 0.01
GALNT11 (UniProt Q8NCW6) 0.001
HMOX2 (UniProt P30519) -0.022
GUSB (UniProt P08236) -0.044
FBXO3 (UniProt Q9UK99) -0.034
FCHO1 (UniProt O14526) -0.001
GHDC (UniProt Q8N2G8) -0.021
GLUL (UniProt P15104) 0.059
HNRNPK isoform 2 (UniProt P61978) -0.045
HOOK3 (UniProt Q86VS8) 0.05
GLRX3 (UniProt O76003) 0
HIST2H3A (UniProt Q71DI3) 0.032
GLS (UniProt O94925) -0.019
IDH3A (UniProt P50213) 0
HDDC2 (UniProt Q7Z4H3) -0.013
GTF3C4 (UniProt Q9UKN8) -0.015
IFI30 (UniProt P13284) 0.035
FOXO3 (UniProt O43524) -0.395
GOPC (UniProt Q9HD26) -0.055
GPX4 (UniProt P36969) -0.006
FUT8 (UniProt Q9BYC5) -0.022
HADHA (UniProt P40939) -0.035
GAGE12F (UniProt P0CL80) 0.029
GTPBP6 (UniProt O43824) -0.052
GCDH (UniProt Q92947) 0.015
IFITM3 (UniProt Q01628) -0.074
FIS1 (UniProt Q9Y3D6) -0.013
FERMT3 (UniProt Q86UX7) -0.055
HDHD2 (UniProt Q9H0R4) 0.091

What follows are targets tested with NC(=O)c1cnc(N[C@@H]2CCCC[C@@H]2N)nc1Nc1cccc(-n2nccn2)c1 in the same assay as above.
Outline: as §1

log2 fold change, inactive:
FHOD1 (UniProt Q9Y613) -0.042
GPD1 (UniProt P21695) 0
GUK1 isoform 2 (UniProt Q16774) -0.029
H2AZ1 (UniProt P0C0S5) 0.258
GABARAPL2 (UniProt P60520) -0.088
HLTF (UniProt Q14527) 0.037
FMC1 (UniProt Q96HJ9) -0.044
GALNT11 (UniProt Q8NCW6) -0.119
HMOX2 (UniProt P30519) -0.028
GUSB (UniProt P08236) 0.029
FBXO3 (UniProt Q9UK99) -0.013
FCHO1 (UniProt O14526) -0.21
GHDC (UniProt Q8N2G8) 0.013
GLUL (UniProt P15104) -0.104
HNRNPK isoform 2 (UniProt P61978) -0.086
HOOK3 (UniProt Q86VS8) -0.077
GLRX3 (UniProt O76003) -0.057
HIST2H3A (UniProt Q71DI3) 0.286
GLS (UniProt O94925) 0.152
IDH3A (UniProt P50213) -0.033
HDDC2 (UniProt Q7Z4H3) 0.111
GTF3C4 (UniProt Q9UKN8) -0.012
IFI30 (UniProt P13284) 0.127
FOXO3 (UniProt O43524) -0.089
GOPC (UniProt Q9HD26) -0.011
GPX4 (UniProt P36969) 0.079
FUT8 (UniProt Q9BYC5) 0.094
HADHA (UniProt P40939) 0.033
GAGE12F (UniProt P0CL80) -0.013
GTPBP6 (UniProt O43824) -0.066
GCDH (UniProt Q92947) 0.031
IFITM3 (UniProt Q01628) 0.1
FIS1 (UniProt Q9Y3D6) 0.075
FERMT3 (UniProt Q86UX7) -0.107
HDHD2 (UniProt Q9H0R4) -0.016

These targets were tested with NC1(c2ccc(-c3nc4ccn5c(=O)[nH]nc5c4cc3-c3ccccc3)cc2)CCC1 in the same assay as above.
Outline: as §1

log2 fold change, inactive:
FHOD1 (UniProt Q9Y613) 0.179
GPD1 (UniProt P21695) 0.059
GUK1 isoform 2 (UniProt Q16774) -0.059
H2AZ1 (UniProt P0C0S5) 0.444
GABARAPL2 (UniProt P60520) -0.145
HLTF (UniProt Q14527) -0.067
FMC1 (UniProt Q96HJ9) -0.011
GALNT11 (UniProt Q8NCW6) -0.224
HMOX2 (UniProt P30519) -0.094
GUSB (UniProt P08236) 0.047
FBXO3 (UniProt Q9UK99) -0.202
FCHO1 (UniProt O14526) -0.119
GHDC (UniProt Q8N2G8) 0.005
GLUL (UniProt P15104) 0.061
HNRNPK isoform 2 (UniProt P61978) -0.073
HOOK3 (UniProt Q86VS8) -0.079
GLRX3 (UniProt O76003) -0.066
HIST2H3A (UniProt Q71DI3) 0.46
GLS (UniProt O94925) -0.157
IDH3A (UniProt P50213) -0.062
HDDC2 (UniProt Q7Z4H3) -0.005
GTF3C4 (UniProt Q9UKN8) -0.077
IFI30 (UniProt P13284) -0.048
FOXO3 (UniProt O43524) -0.025
GOPC (UniProt Q9HD26) 0.15
GPX4 (UniProt P36969) -0.052
FUT8 (UniProt Q9BYC5) -0.107
HADHA (UniProt P40939) 0.131
GAGE12F (UniProt P0CL80) 0.083
GTPBP6 (UniProt O43824) 0.017
GCDH (UniProt Q92947) 0.052
IFITM3 (UniProt Q01628) -0.089
FIS1 (UniProt Q9Y3D6) 0.002
FERMT3 (UniProt Q86UX7) -0.106
HDHD2 (UniProt Q9H0R4) -0.023
